High-throughput results (PubChem BioAssay)
An excerpt weighted towards active compounds, which were near 9% of everything screened.
ALDH1A1 block: inhibitors of human aldehyde dehydrogenase 1A1. P00352. Purified ALDH1A1, NADH fluorescence, propionaldehyde substrate. Potency, µM (doses to about 75.3 µM), without a hit: top-dose activity, negative = inhibition, hits mostly inhibitors. actives 7.3% (n = 220,000). AID 1030;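 note: potency is the fitted concentration of half-maximal effect; plate controls were no enzyme wells and a reference inhibitor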
Target sequence (P00352 whole entry, looked up): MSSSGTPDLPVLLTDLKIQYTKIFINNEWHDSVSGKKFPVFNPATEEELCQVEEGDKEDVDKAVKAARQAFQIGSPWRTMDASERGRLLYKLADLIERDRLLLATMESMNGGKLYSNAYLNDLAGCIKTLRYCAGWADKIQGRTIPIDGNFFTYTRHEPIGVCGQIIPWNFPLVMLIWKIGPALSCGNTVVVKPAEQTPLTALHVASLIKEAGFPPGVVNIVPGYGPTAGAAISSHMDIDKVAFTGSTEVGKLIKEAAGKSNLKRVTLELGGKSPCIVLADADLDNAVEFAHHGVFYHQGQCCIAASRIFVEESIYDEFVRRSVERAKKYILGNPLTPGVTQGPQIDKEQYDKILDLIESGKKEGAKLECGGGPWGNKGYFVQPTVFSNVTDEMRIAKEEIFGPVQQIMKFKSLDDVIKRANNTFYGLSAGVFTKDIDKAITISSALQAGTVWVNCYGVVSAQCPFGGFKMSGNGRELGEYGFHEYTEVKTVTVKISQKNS
IMPase cell inh: IMPase inhibition in cells. P97697. CHO-M1 cells, IP1 accumulation, HTRF TR-FRET ratio. inhibition (IP1 accumulation), % at 46.1 µM. 120,000 tested, under 10 active; active = well fitted curve in the direction sought with a large enough effect in the signal ratio, not every such curve was filed as active; inconclusive = small, poorly fitted or top-dose-only effect, or a change in a side signal; inactive = no such curve, though single readings can be large or run the other way; the % refers to the signal ratio;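 note: cells stimulated with carbachol in lithium chloride buffer; plate controls were DMSO basal wells for no effect and reference inhibitor wells for full effect; higher means more IMPase inhibition seen as more IP1 and lower FRET ratio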
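Measured: the HTRF emission ratio (665/620 nm) plus the 620 nm donor channel, each fitted to the Hill equation to give AC50. Cells were CHO-M1 given compounds up to 46 uM and a 30 min carbachol stimulation at 37C.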
HPGD inh: blocks human HPGD enzyme activity; P15428; purified HPGD, NADH fluorescence kinetic, PGE2 substrate; Potency, µM, for the others: at the top dose activity change, negative = inhibition, hits mostly inhibitors; actives 4.3% (n = 150,000); note: potency is the fitted concentration of half-maximal effect
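NADH formation kinetics: reaction with 30 uM PGE2 and 1 mM NAD+ (final), 20 nM enzyme, Tris-HCl pH 8 with Tween 20, after 15 min compound preincubation at room temperature. Fluorescence change, last versus first of five reads.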
* = called active by the depositor; ! = a repeat was not active; [ ] = remark or other dose. Unless noted, calls come from the whole dose curve; as a rule, active = well fitted inhibition curve with a large enough effect (not every such curve was filed as active); inconclusive = small, poorly fitted or top-dose-only effect, or another doubt; inactive = no such curve, though single readings can be large or run the other way. Unless noted, % is set by controls: 0 for no effect and ±100 for the full control effect.

What do the screens show for `O=C(NCCCn1ccnc1)Nc1ccc(Cl)c(Cl)c1`?
ALDH1A1 block: -5.0%; IMPase cell inh: -7.0; HPGD inh: 5.2%

How did CCN(CC)CCCC(C)NC(=O)c1cccc(S(=O)(=O)N2CCc3ccccc32)c1 (stereo not given) do in these assays?
ALDH1A1 block: -1.7%

Results for O=C(NCc1ccccn1)C(=O)N/N=C/c1ccc2c(c1)OCO2 ?
ALDH1A1 block: -8.1%

Results for O=C(CSc1nc2c(cnn2-c2ccccc2)c(=O)[nH]1)NC1CCS(=O)(=O)C1 (stereo not given) ?
ALDH1A1 block: -4.9%

What do the screens show for `O=S(=O)(c1ccc(Cl)cc1)N1c2ccccc2Oc2nc3ccccc3nc21`?
ALDH1A1 block: 25.1µM*; IMPase cell inh: 7.1; HPGD inh: -12.7%

What do the screens show for `CCc1ccc(NC(=O)Cn2nc(C(F)(F)F)c3c2CCC3)cc1`?
ALDH1A1 block: 6.2%; IMPase cell inh: 6.2; HPGD inh: -16.7%

How did Cc1c(Cl)ccc2c1NC(=O)[C@]21N[C@@H](Cc2ccccc2)[C@H]2C(=O)N(c3ccc(F)cc3)C(=O)[C@H]21 do in these assays?
ALDH1A1 block: -1.4%; IMPase cell inh: 2.7; HPGD inh: -11.7%

What do the screens show for `COc1cc2ccccc2cc1C(=O)Nc1ccc2oc(-c3cc(Br)ccc3Cl)nc2c1`?
IMPase cell inh: -5.5

How did Cc1ccc(-c2[nH]c3ccccc3c2C(C[N+](=O)[O-])c2ccco2)cc1 (stereo not given) do in these assays?
ALDH1A1 block: 28.2µM*; IMPase cell inh: 1.5; HPGD inh: -28.6%

Results for COc1ccc(NS(=O)(=O)c2cccc(Cl)c2)cc1S(=O)(=O)N1CCCCC1 ?
ALDH1A1 block: 15.8µM*; HPGD inh: -8.6%

What do the screens show for `O=C1CSC(=S)N1/N=C\c1ccc(Cl)c([N+](=O)[O-])c1`?
ALDH1A1 block: -15.8%[13.5 µM]; HPGD inh: -18.3%

How did CCC(C)c1ccc(OCC(=O)Nc2ccc(-c3nc4ncccc4o3)cc2)cc1 (stereo not given) do in these assays?
IMPase cell inh: -4.0

What do the screens show for `O=C(CCCCCN1C(=O)C2C3C=CC(C3)C2C1=O)Nc1nccs1` (stereo not given)?
ALDH1A1 block: inconclusive; IMPase cell inh: 10.4; HPGD inh: -7.9%

Results for COc1ccc(NS(=O)(=O)c2cc(NC(=O)c3cccc(OCc4c(C)noc4C)c3)ccc2OC)cc1 ?
ALDH1A1 block: -9.4%; HPGD inh: -17.0%

Results for CCOC(=O)c1oc2ccc(CNC(C)(C)C)c(Cl)c2c1C ?
ALDH1A1 block: -10.7%; IMPase cell inh: 10.4; HPGD inh: -10.9%

Results for Cc1ccc(NS(=O)(=O)c2cc(NC(=O)c3ccc4c(c3)NC(=O)CS4)ccc2Cl)c(C)c1 ?
ALDH1A1 block: 10µM*

Results for Cc1sc2ncnc(Sc3nnc4sc5ccccc5n34)c2c1C ?
ALDH1A1 block: inconclusive; HPGD inh: -16.1%

How did COc1ccc(NC(=O)CN2CCCN(S(=O)(=O)c3ccc(F)cc3)CC2)c(OC)c1 do in these assays?
ALDH1A1 block: -15.7%

How did CCOc1ccc(C2NC(=O)c3ccccc3O2)cc1 (stereo not given) do in these assays?
ALDH1A1 block: 22.4µM*; IMPase cell inh: 2.6; HPGD inh: -14.2%

Results for Nc1ncn([C@@H]2O[C@H](CO)[C@@H](O)[C@H]2O)c(=O)n1 ?
ALDH1A1 block: 22.4µM*!; IMPase cell inh: 1.5; HPGD inh: -8.1%

What do the screens show for `CC(=O)c1ccc(-n2nnnc2SCC(=O)Nc2sc(C)c(C)c2C#N)cc1`?
ALDH1A1 block: 17.8µM*; IMPase cell inh: -6.8; HPGD inh: -9.3%

What do the screens show for `Cc1ccccc1OCCc1c(C)[nH]c(=S)[nH]c1=O`?
ALDH1A1 block: 20µM*

Results for COCc1cccc(N2C(=O)CC(C3C=C(C)C4C(=O)N(c5cccc(COC)c5)C(=O)C4C3)C2=O)c1 (stereo not given) ?
ALDH1A1 block: -8.0%

What do the screens show for `O=C(NCCCc1ccccc1)c1ccc(Br)o1`?
ALDH1A1 block: inconclusive; IMPase cell inh: 3.8; HPGD inh: 25.1µM*

How did O=C(NCCc1c[nH]c2ccccc12)C(=O)NCC1OCCCN1S(=O)(=O)c1cccs1 (stereo not given) do in these assays?
ALDH1A1 block: 25.1µM*

Results for c1ccc(NCc2nnc3n2CCCCC3)cc1 ?
ALDH1A1 block: 9.3%; IMPase cell inh: -1.5; HPGD inh: -10.8%

How did COCCNC(=S)N(C)C1(c2ccccc2Cl)CCCCC1=O (stereo not given) do in these assays?
ALDH1A1 block: 2.5%

What do the screens show for `Cc1ccc(CNc2nc3ccc(C)cc3n3nnnc23)cc1`?
IMPase cell inh: -1.0

What do the screens show for `C=CCNC(=S)NNC(=O)c1ccc(=O)n(Cc2ccc(Cl)cc2Cl)c1`?
ALDH1A1 block: -3.9%

Results for Cc1nc2sc3c(c2c(=O)[nH]1)CCC3 ?
ALDH1A1 block: -9.5%; IMPase cell inh: -11.9; HPGD inh: -15.4%

How did Cc1ccccc1NC(=O)CSc1n[nH]c(-c2ccco2)n1 do in these assays?
ALDH1A1 block: -3.4%

What do the screens show for `O=[N+]([O-])c1ccc(N2CCN(C(=S)Nc3ccc(F)cc3F)CC2)cc1`?
ALDH1A1 block: 11.2µM*

How did Cc1[nH]c(C)c(Cl)c(=O)c1Cl do in these assays?
ALDH1A1 block: -2.8%; HPGD inh: 2.1%

Results for COc1ccc(OCC(=O)Nc2ccc(-c3nc4cc(C)cc(C)c4o3)cc2)cc1 ?
IMPase cell inh: -5.0

How did O=C(Nc1ccc(Cl)cn1)c1ccc(-c2cc(Cl)ccc2Cl)o1 do in these assays?
ALDH1A1 block: 17.8µM*; IMPase cell inh: -5.6

Results for O=S(=O)(/N=C(/NS(=O)(=O)c1ccccc1)c1ccccc1)c1ccccc1 ?
ALDH1A1 block: -5.8%

Results for O=c1cc(-c2ccco2)nc(-c2cccs2)o1 ?
ALDH1A1 block: 14.1µM*; IMPase cell inh: 3.3; HPGD inh: -17.9%

Results for CCC(Oc1ccc(F)cc1)C(=O)Nc1c(C(=O)c2ccc(C)cc2)oc2ccccc12 (stereo not given) ?
IMPase cell inh: 8.0

What do the screens show for `C=CCSC(=S)NC1CCS(=O)(=O)C1` (stereo not given)?
ALDH1A1 block: 3.7%; HPGD inh: -7.5%

How did O=C(N1CCOCC1)N1CCN(C(=O)N(c2ccccc2)c2ccccc2)CC1 do in these assays?
ALDH1A1 block: inconclusive; IMPase cell inh: 15.8; HPGD inh: 2.8%

What do the screens show for `CCCCCCC(=O)N1CCC(c2nc3c(nnn3Cc3ccccc3Cl)c(=O)[nH]2)CC1`?
ALDH1A1 block: inconclusive; IMPase cell inh: 6.0; HPGD inh: 20µM*

What do the screens show for `CCOC(=O)C1CCN(CCC(=O)Nc2ccc(OC)cc2)CC1`?
IMPase cell inh: 0.2
